# Measured values reported in the supplement of paper PMC10849652.
# About 8,800 targets were measured; listed, in parts, are those with a hit and a random draw of the rest. About 0.5% of all pairs of compound and target were hits. Values without a mark were called inactive.
# Compound: Cc1cc(Nc2cc(CN3CCOCC3)c3nc(C)c(Cc4ccc(Cl)cc4F)n3n2)n[nH]1 [gandotinib]
# Test: log2 fold change, soluble protein after heating vs DMSO (PISA); higher = thermal stabilisation; K562 lysate, 10 uM; active = over 0.2 and 3.5 SD of the protein, either way, in both replicates (recomputed)
# How it was run: (§1)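 Values give the log-two fold change in thermal stability against solvent controls, from duplicates. Crude K562 extract at 1 mg/mL protein, made by dounce homogenisation in PBS pH 7.4 with 1 mM MgCl2, was treated with 10 μM compound for 30 min. After 3 min heating across 48°C-58°C, aliquots were pooled, adjusted to 0.5% NP-40 at 4°C and centrifuged at 21,000xg for 90 min. The supernatant was measured by TMTpro 16plex LC-MS/MS with channel sums equalised.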
# Sequence of UniProt Q6NXE6 (Q6NXE6 whole entry, looked up): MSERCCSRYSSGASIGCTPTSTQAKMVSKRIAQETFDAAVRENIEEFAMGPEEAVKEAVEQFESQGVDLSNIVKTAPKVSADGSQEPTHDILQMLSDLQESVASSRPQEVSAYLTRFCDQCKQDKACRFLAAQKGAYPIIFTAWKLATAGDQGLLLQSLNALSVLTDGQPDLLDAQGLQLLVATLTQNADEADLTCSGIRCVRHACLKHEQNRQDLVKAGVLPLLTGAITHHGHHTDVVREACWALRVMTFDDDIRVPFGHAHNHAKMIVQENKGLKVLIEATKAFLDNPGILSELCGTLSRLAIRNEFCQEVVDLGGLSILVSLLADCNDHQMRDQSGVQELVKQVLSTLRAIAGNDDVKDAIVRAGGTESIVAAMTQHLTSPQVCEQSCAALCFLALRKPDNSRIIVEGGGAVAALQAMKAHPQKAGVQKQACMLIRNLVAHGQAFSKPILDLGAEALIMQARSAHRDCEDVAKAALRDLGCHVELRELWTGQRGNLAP
# Sequence of UniProt Q9UJX3 (Q9UJX3 whole entry, looked up): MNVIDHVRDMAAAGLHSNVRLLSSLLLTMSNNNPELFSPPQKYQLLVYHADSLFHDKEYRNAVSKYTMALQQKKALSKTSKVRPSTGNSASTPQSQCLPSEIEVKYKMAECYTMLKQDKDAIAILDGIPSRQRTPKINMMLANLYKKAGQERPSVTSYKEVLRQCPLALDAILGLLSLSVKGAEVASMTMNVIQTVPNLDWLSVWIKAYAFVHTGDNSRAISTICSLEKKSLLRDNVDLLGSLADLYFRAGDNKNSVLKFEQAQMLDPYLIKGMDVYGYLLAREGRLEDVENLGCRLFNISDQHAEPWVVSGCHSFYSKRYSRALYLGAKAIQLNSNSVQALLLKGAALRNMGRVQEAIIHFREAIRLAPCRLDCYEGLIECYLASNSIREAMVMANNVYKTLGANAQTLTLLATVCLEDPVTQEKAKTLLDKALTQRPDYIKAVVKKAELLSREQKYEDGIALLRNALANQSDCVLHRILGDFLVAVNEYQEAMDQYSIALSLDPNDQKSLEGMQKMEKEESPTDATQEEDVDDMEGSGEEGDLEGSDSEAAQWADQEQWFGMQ
# Sequence of UniProt P04083 (P04083 whole entry, looked up): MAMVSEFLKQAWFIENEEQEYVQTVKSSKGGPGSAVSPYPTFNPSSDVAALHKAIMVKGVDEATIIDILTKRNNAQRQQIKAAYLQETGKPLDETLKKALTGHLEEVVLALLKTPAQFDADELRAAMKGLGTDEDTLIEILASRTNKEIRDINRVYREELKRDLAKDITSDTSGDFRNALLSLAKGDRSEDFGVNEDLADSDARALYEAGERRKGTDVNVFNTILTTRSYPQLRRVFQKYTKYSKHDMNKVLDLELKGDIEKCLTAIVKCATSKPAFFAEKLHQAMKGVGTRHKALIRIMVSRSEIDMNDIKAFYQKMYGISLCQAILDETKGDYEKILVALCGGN
# Sequence of UniProt P33121 (P33121 whole entry, looked up): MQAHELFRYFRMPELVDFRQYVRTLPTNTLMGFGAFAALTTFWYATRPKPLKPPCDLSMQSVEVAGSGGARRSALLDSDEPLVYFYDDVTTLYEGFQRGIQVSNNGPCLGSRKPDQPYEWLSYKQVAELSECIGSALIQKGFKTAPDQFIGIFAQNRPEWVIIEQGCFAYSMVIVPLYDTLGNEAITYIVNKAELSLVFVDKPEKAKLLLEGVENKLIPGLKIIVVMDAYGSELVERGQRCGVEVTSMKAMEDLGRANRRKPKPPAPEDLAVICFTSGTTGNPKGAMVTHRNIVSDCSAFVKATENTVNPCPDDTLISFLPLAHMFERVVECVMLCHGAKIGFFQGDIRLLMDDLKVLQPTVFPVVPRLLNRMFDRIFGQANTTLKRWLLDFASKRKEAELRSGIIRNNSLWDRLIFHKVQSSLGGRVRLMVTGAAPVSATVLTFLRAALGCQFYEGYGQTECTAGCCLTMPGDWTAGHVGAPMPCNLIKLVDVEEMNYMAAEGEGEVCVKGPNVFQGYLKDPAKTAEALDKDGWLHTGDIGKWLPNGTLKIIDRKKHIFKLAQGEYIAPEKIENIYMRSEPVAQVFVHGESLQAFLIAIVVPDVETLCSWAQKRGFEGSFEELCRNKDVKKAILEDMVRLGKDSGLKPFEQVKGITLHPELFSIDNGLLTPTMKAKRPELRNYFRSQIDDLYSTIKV
# Sequence of UniProt P05091 (P05091 whole entry, looked up): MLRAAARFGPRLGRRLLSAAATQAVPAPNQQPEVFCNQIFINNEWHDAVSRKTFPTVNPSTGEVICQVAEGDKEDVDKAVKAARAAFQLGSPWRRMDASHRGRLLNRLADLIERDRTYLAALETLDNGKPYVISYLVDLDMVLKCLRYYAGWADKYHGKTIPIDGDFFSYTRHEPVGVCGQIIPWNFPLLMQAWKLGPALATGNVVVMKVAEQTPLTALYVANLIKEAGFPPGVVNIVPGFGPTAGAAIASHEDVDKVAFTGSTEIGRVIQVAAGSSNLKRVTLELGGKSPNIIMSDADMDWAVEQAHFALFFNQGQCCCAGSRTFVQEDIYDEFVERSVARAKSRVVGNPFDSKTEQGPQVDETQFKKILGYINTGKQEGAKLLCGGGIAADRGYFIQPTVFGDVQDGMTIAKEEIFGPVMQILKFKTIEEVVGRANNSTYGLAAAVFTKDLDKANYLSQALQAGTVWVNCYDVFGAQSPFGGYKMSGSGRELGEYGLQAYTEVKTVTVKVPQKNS
# Sequence of UniProt O43182 (O43182 whole entry, looked up): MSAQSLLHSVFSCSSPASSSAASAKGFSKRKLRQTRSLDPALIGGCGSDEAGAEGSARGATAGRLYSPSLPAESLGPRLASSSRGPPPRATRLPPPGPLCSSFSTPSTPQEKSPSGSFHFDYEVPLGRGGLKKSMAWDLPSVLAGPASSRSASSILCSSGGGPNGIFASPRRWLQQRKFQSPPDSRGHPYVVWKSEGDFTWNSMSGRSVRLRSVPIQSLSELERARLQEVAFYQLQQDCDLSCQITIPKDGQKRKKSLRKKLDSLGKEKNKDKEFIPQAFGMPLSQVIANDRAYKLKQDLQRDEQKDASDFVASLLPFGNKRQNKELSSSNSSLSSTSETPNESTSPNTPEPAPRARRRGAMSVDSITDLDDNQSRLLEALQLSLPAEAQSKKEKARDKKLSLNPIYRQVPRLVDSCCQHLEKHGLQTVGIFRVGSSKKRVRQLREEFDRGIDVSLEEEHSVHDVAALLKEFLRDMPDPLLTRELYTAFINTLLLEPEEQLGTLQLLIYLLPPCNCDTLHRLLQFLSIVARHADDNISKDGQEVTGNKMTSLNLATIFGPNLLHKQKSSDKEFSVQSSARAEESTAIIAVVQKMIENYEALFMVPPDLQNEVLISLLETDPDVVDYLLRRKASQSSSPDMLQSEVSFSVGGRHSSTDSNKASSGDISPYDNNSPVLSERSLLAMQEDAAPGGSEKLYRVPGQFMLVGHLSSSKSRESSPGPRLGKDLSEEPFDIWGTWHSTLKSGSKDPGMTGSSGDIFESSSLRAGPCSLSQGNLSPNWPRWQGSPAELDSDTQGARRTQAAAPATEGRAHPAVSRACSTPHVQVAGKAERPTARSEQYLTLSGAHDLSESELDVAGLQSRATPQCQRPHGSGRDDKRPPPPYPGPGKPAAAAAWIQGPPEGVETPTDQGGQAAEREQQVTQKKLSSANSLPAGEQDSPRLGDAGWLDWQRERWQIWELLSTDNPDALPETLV
# Sequence of UniProt Q9NP73 (Q9NP73 whole entry, looked up): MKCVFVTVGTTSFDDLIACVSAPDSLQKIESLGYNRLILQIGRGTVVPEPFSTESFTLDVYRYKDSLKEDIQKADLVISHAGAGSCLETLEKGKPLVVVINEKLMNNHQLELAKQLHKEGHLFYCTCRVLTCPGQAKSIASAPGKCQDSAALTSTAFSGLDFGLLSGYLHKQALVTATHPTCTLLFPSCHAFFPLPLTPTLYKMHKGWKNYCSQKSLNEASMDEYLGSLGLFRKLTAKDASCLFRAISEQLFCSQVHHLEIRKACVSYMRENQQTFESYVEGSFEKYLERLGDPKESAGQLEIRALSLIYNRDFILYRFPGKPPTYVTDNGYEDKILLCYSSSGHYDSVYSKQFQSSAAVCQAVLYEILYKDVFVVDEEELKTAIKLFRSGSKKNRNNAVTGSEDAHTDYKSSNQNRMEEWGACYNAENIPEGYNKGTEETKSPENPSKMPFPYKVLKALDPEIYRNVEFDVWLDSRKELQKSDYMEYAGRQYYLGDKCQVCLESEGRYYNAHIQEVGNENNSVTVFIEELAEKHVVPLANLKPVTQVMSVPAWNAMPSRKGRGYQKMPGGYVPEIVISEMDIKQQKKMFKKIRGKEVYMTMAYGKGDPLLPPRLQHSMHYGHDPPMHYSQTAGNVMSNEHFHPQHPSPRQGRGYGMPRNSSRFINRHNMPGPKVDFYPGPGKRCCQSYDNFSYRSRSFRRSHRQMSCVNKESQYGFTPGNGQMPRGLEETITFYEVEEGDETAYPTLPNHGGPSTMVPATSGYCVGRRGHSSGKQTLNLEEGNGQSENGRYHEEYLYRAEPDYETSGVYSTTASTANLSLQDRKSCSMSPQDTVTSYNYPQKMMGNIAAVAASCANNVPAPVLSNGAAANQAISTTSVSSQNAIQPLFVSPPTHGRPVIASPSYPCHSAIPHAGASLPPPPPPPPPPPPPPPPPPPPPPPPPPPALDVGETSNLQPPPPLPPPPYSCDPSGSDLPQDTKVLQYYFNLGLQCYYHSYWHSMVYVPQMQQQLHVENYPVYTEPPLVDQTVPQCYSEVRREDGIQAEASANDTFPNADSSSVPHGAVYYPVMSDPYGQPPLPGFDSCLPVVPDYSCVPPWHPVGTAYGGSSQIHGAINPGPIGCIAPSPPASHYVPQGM
# Sequence of UniProt Q9NXU5 (Q9NXU5 whole entry, looked up): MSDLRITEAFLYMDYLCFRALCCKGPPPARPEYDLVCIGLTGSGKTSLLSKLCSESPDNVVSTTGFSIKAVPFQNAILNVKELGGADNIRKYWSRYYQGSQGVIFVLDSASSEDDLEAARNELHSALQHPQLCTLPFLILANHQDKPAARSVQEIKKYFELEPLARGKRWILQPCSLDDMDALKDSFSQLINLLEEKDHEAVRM
row,Target,log2 fold change
1,ARHGAP25 isoform 4 (UniProt P42331),-0.024
2,ARAF (UniProt P10398),-0.077
3,ANP32A (UniProt P39687),0.065
4,ALDH5A1 isoform 2 (UniProt P51649),-0.059
5,ANP32E (UniProt Q9BTT0),0.013
6,AKAP8L (UniProt Q9ULX6),0.033
7,ABHD13 (UniProt Q7L211),0.193
8,ANXA11 (UniProt P50995),0.008
9,ADD1 isoform 3 (UniProt P35611),-0.001
10,AK2 (UniProt P54819),0
11,AKAP8 (UniProt O43823),0.003
12,ARFGAP1 (UniProt Q8N6T3),1.08 (active)
13,ANAPC7 (UniProt Q9UJX3),-0.042
14,ALDH6A1 (UniProt Q02252),-0.033
15,ANKRD27 (UniProt Q96NW4),0.049
16,ALG13 (UniProt Q9NP73),0.044
17,ASB6 (UniProt Q9NWX5),-0.065
18,ACAT1 (UniProt P24752),0.03

row,Target,log2 fold change
1,ANKRD54 (UniProt Q6NXT1),0.049
2,AKT2 (UniProt P31751),-0.022
3,AP5B1 (UniProt Q2VPB7),-0.092
4,ANXA1 (UniProt P04083),-0.005
5,ARHGAP21 (UniProt Q5T5U3),0.102
6,ACYP1 (UniProt P07311),-0.051
7,AKAP11 (UniProt Q9UKA4),-0.176
8,ALDH2 (UniProt P05091),0.011
9,ARHGAP6 (UniProt O43182),-0.097
10,ACSL1 (UniProt P33121),-0.049
11,ARMC6 (UniProt Q6NXE6),-0.067
12,AFF1 isoform 2 (UniProt P51825),0.341
13,ANKRD30A (UniProt Q9BXX3),1.59 (active)
14,AMDHD2 isoform 3 (UniProt Q9Y303),0.008
15,ANXA5 (UniProt P08758),-0.119
16,ACTG1 (UniProt I3L4N8),-0.159
17,ARL15 (UniProt Q9NXU5),-0.098

# Compound: Cc1cc(Nc2cc(N3CCN(C)CC3)nc(Sc3ccc(NC(=O)C4CC4)cc3)n2)n[nH]1 [tozasertib]
# Test: as above
# How it was run: as §1
row,Target,log2 fold change
1,ARHGAP25 isoform 4 (UniProt P42331),-0.006
2,ARAF (UniProt P10398),-0.007
3,ANP32A (UniProt P39687),0.014
4,ALDH5A1 isoform 2 (UniProt P51649),0.005
5,ANP32E (UniProt Q9BTT0),0.041
6,AKAP8L (UniProt Q9ULX6),0
7,ABHD13 (UniProt Q7L211),-0.044
8,ANXA11 (UniProt P50995),0.026
9,ADD1 isoform 3 (UniProt P35611),-0.002
10,AK2 (UniProt P54819),0
11,AKAP8 (UniProt O43823),0.017
12,ARFGAP1 (UniProt Q8N6T3),-0.011
13,ANAPC7 (UniProt Q9UJX3),-0.019
14,ALDH6A1 (UniProt Q02252),0.021
15,ANKRD27 (UniProt Q96NW4),0.002
16,ALG13 (UniProt Q9NP73),-0.091
17,ASB6 (UniProt Q9NWX5),-0.159
18,ACAT1 (UniProt P24752),-0.009

row,Target,log2 fold change
1,ANKRD54 (UniProt Q6NXT1),-0.002
2,AKT2 (UniProt P31751),0.033
3,AP5B1 (UniProt Q2VPB7),-0.028
4,ANXA1 (UniProt P04083),0.012
5,ARHGAP21 (UniProt Q5T5U3),-0.092
6,ACYP1 (UniProt P07311),0.016
7,AKAP11 (UniProt Q9UKA4),0.061
8,ALDH2 (UniProt P05091),0.023
9,ARHGAP6 (UniProt O43182),0.004
10,ACSL1 (UniProt P33121),0.033
11,ARMC6 (UniProt Q6NXE6),0.024
12,AFF1 isoform 2 (UniProt P51825),0.066
13,ANKRD30A (UniProt Q9BXX3),0.281
14,AMDHD2 isoform 3 (UniProt Q9Y303),-0.013
15,ANXA5 (UniProt P08758),0.019
16,ACTG1 (UniProt I3L4N8),0.083
17,ARL15 (UniProt Q9NXU5),0.023
